{"source": "the supplement of paper PMC12282887", "assay_in_all_cases": "promoter activity interaction Z-score (Lux/OD deviation from empty-vector control); higher = stronger promoter induction by the compound", "key": {"[1]": {"tested_on": "E. coli BW25113 acrABp lux reporter", "in_short": "(§1)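 In 384-well plates, 40 µl LB Lennox cultures of E. coli BW25113 with low-copy luxCDABE promoter reporters grew at 37°C. Optical density at 600 nm and light output were recorded every 30 min for 12 h, with windows of 0–8 h for wild type and 1–9 h for deletion strains, and wells under 10% of the median growth value were left out. Each value is a Z-transformed residual of growth-normalised luminescence fitted against a control.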"}, "[2]": {"tested_on": "E. coli BW25113 micFp lux reporter", "in_short": "as §1"}, "[3]": {"tested_on": "E. coli BW25113 ompFp lux reporter", "in_short": "as §1"}, "[4]": {"tested_on": "E. coli BW25113 robp lux reporter", "in_short": "as §1"}, "[5]": {"tested_on": "E. coli BW25113 soxSp lux reporter", "in_short": "as §1"}, "[6]": {"tested_on": "E. coli BW25113 tolCp lux reporter", "in_short": "as §1"}, "[7]": {"conditions": "0.064 µg/ml, genetic background: wild type"}, "[8]": {"conditions": "0.064 µg/ml, genetic background: ΔmarA"}, "[9]": {"conditions": "0.064 µg/ml, genetic background: Δrob"}, "[10]": {"conditions": "0.064 µg/ml, genetic background: ΔsoxS"}, "[11]": {"conditions": "0.13 µg/ml, genetic background: wild type"}, "[12]": {"conditions": "0.13 µg/ml, genetic background: ΔmarA"}, "[13]": {"conditions": "0.13 µg/ml, genetic background: Δrob"}, "[14]": {"conditions": "0.13 µg/ml, genetic background: ΔsoxS"}, "[15]": {"conditions": "0.26 µg/ml, genetic background: wild type"}, "[16]": {"conditions": "0.26 µg/ml, genetic background: ΔmarA"}, "[17]": {"conditions": "0.26 µg/ml, genetic background: Δrob"}, "[18]": {"conditions": "0.26 µg/ml, genetic background: ΔsoxS"}, "[19]": {"conditions": "0.51 µg/ml, genetic background: wild type"}}, "note": "± gives the standard deviation of the averaged measurements.", "data": [{"smiles": "C[C@H]1c2cccc(O)c2C(=O)C2=C(O)[C@]3(O)C(=O)C(C(N)=O)=C(O)[C@@H](N(C)C)[C@@H]3[C@@H](O)[C@@H]21", "note": "[Doxycycline]", "values": [{"measurement": "promoter activity interaction Z-score", "setting": "[1]; [7]", "value": "0.468 ± 0.23"}, {"measurement": "promoter activity interaction Z-score", "setting": "[1]; [8]", "value": "-0.101 ± 0.52"}, {"measurement": "promoter activity interaction Z-score", "setting": "[1]; [9]", "value": "0.667 ± 0.18"}, {"measurement": "promoter activity interaction Z-score", "setting": "[1]; [10]", "value": "0.902 ± 0.18"}, {"measurement": "promoter activity interaction Z-score", "setting": "[1]; [11]", "value": "1.36 ± 0.11"}, {"measurement": "promoter activity interaction Z-score", "setting": "[1]; [12]", "value": "0.0555 ± 0.26"}, {"measurement": "promoter activity interaction Z-score", "setting": "[1]; [13]", "value": "2.17 ± 0.61"}, {"measurement": "promoter activity interaction Z-score", "setting": "[1]; [14]", "value": "2.67 ± 1.3"}, {"measurement": "promoter activity interaction Z-score", "setting": "[1]; [15]", "value": "3.4 ± 0.4"}, {"measurement": "promoter activity interaction Z-score", "setting": "[1]; [16]", "value": "-0.561 ± 0.26"}, {"measurement": "promoter activity interaction Z-score", "setting": "[1]; [17]", "value": "3.18 ± 0.3"}, {"measurement": "promoter activity interaction Z-score", "setting": "[1]; [18]", "value": "3.94 ± 0.66"}, {"measurement": "promoter activity interaction Z-score", "setting": "[2]; [7]", "value": "1.47 ± 0.83"}, {"measurement": "promoter activity interaction Z-score", "setting": "[2]; [8]", "value": "0.45 ± 0.069"}, {"measurement": "promoter activity interaction Z-score", "setting": "[2]; [9]", "value": "-0.0978 ± 0.028"}, {"measurement": "promoter activity interaction Z-score", "setting": "[2]; [10]", "value": "0.831 ± 0.11"}, {"measurement": "promoter activity interaction Z-score", "setting": "[2]; [11]", "value": "2.59 ± 0.24"}, {"measurement": "promoter activity interaction Z-score", "setting": "[2]; [12]", "value": "0.672 ± 0.35"}, {"measurement": "promoter activity interaction Z-score", "setting": "[2]; [13]", "value": "0.226 ± 0.065"}, {"measurement": "promoter activity interaction Z-score", "setting": "[2]; [14]", "value": "2.53 ± 0.24"}, {"measurement": "promoter activity interaction Z-score", "setting": "[2]; [15]", "value": "1.58 ± 0.61"}, {"measurement": "promoter activity interaction Z-score", "setting": "[2]; [16]", "value": "1.02 ± 0.22"}, {"measurement": "promoter activity interaction Z-score", "setting": "[2]; [17]", "value": "-0.177 ± 0.23"}, {"measurement": "promoter activity interaction Z-score", "setting": "[2]; [18]", "value": "2.84 ± 1.2"}, {"measurement": "promoter activity interaction Z-score", "setting": "[2]; [19]", "value": "-0.656 ± 0.6"}, {"measurement": "promoter activity interaction Z-score", "setting": "[3]; [7]", "value": "2.17 ± 0.36"}, {"measurement": "promoter activity interaction Z-score", "setting": "[3]; [8]", "value": "2.03 ± 0.54"}, {"measurement": "promoter activity interaction Z-score", "setting": "[3]; [9]", "value": "2.36 ± 0.68"}, {"measurement": "promoter activity interaction Z-score", "setting": "[3]; [10]", "value": "2.91 ± 0.58"}, {"measurement": "promoter activity interaction Z-score", "setting": "[3]; [11]", "value": "2.54 ± 0.84"}, {"measurement": "promoter activity interaction Z-score", "setting": "[3]; [12]", "value": "1.92 ± 0.47"}, {"measurement": "promoter activity interaction Z-score", "setting": "[3]; [13]", "value": "2.05 ± 0.15"}, {"measurement": "promoter activity interaction Z-score", "setting": "[3]; [14]", "value": "3.33 ± 0.7"}, {"measurement": "promoter activity interaction Z-score", "setting": "[3]; [15]", "value": "0.914 ± 0.97"}, {"measurement": "promoter activity interaction Z-score", "setting": "[3]; [16]", "value": "-0.13 ± 1.5"}, {"measurement": "promoter activity interaction Z-score", "setting": "[3]; [17]", "value": "-1.55 ± 0.46"}, {"measurement": "promoter activity interaction Z-score", "setting": "[3]; [18]", "value": "2.96 ± 1.1"}, {"measurement": "promoter activity interaction Z-score", "setting": "[4]; [7]", "value": "0.541 ± 0.37"}, {"measurement": "promoter activity interaction Z-score", "setting": "[4]; [8]", "value": "0.726 ± 0.57"}, {"measurement": "promoter activity interaction Z-score", "setting": "[4]; [9]", "value": "0.325 ± 0.7"}, {"measurement": "promoter activity interaction Z-score", "setting": "[4]; [10]", "value": "1.37 ± 0.15"}, {"measurement": "promoter activity interaction Z-score", "setting": "[4]; [11]", "value": "-0.332 ± 0.71"}, {"measurement": "promoter activity interaction Z-score", "setting": "[4]; [12]", "value": "-0.921 ± 0.38"}, {"measurement": "promoter activity interaction Z-score", "setting": "[4]; [13]", "value": "-0.263 ± 1.5"}, {"measurement": "promoter activity interaction Z-score", "setting": "[4]; [14]", "value": "0.43 ± 1.4"}, {"measurement": "promoter activity interaction Z-score", "setting": "[4]; [15]", "value": "-1.3 ± 0.03"}, {"measurement": "promoter activity interaction Z-score", "setting": "[4]; [16]", "value": "-1.65 ± 0.046"}, {"measurement": "promoter activity interaction Z-score", "setting": "[4]; [17]", "value": "-2.35 ± 0.43"}, {"measurement": "promoter activity interaction Z-score", "setting": "[4]; [18]", "value": "-1.67 ± 0.45"}, {"measurement": "promoter activity interaction Z-score", "setting": "[4]; [19]", "value": "-0.891 ± 0.46"}, {"measurement": "promoter activity interaction Z-score", "setting": "[5]; [7]", "value": "0.306 ± 0.015"}, {"measurement": "promoter activity interaction Z-score", "setting": "[5]; [8]", "value": "0.57 ± 0.091"}, {"measurement": "promoter activity interaction Z-score", "setting": "[5]; [9]", "value": "0.328 ± 0.17"}, {"measurement": "promoter activity interaction Z-score", "setting": "[5]; [10]", "value": "0.664 ± 0.32"}, {"measurement": "promoter activity interaction Z-score", "setting": "[5]; [11]", "value": "0.688 ± 0.29"}, {"measurement": "promoter activity interaction Z-score", "setting": "[5]; [12]", "value": "0.899 ± 0.1"}, {"measurement": "promoter activity interaction Z-score", "setting": "[5]; [13]", "value": "0.658 ± 0.49"}, {"measurement": "promoter activity interaction Z-score", "setting": "[5]; [14]", "value": "1.87 ± 0.49"}, {"measurement": "promoter activity interaction Z-score", "setting": "[5]; [15]", "value": "1.52 ± 0.49"}, {"measurement": "promoter activity interaction Z-score", "setting": "[5]; [16]", "value": "2.111 ± 0.021"}, {"measurement": "promoter activity interaction Z-score", "setting": "[5]; [17]", "value": "0.693 ± 0.49"}, {"measurement": "promoter activity interaction Z-score", "setting": "[5]; [18]", "value": "2.44 ± 1"}, {"measurement": "promoter activity interaction Z-score", "setting": "[5]; [19]", "value": "1.1 ± 0.16"}, {"measurement": "promoter activity interaction Z-score", "setting": "[6]; [7]", "value": "0.271 ± 0.51"}, {"measurement": "promoter activity interaction Z-score", "setting": "[6]; [8]", "value": "1.62 ± 0.076"}, {"measurement": "promoter activity interaction Z-score", "setting": "[6]; [9]", "value": "-0.121 ± 0.96"}, {"measurement": "promoter activity interaction Z-score", "setting": "[6]; [10]", "value": "0.793 ± 0.57"}, {"measurement": "promoter activity interaction Z-score", "setting": "[6]; [11]", "value": "0.44 ± 0.19"}, {"measurement": "promoter activity interaction Z-score", "setting": "[6]; [12]", "value": "0.772 ± 1.2"}, {"measurement": "promoter activity interaction Z-score", "setting": "[6]; [13]", "value": "0.309 ± 0.4"}, {"measurement": "promoter activity interaction Z-score", "setting": "[6]; [14]", "value": "2.09 ± 0.67"}, {"measurement": "promoter activity interaction Z-score", "setting": "[6]; [15]", "value": "0.167 ± 0.028"}, {"measurement": "promoter activity interaction Z-score", "setting": "[6]; [16]", "value": "0.714 ± 0.019"}, {"measurement": "promoter activity interaction Z-score", "setting": "[6]; [17]", "value": "2.36 ± 3.6"}, {"measurement": "promoter activity interaction Z-score", "setting": "[6]; [18]", "value": "2.12 ± 1"}, {"measurement": "promoter activity interaction Z-score", "setting": "[6]; [19]", "value": "0.561 ± 1.1"}]}]}
